# The whole screen tested about 220,000 compounds, of which about 910 (0.41%) were called active.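 The calls were made as follows: active = primary inhibition above the hit cutoff, then over 50% inhibition at one or more dose response concentrations (cut at about 23% in these data, passing the limit was not always enough); inconclusive = conflicting primary data, or primary hits not chosen for dose response; inactive = low primary inhibition, or under 50% at every dose.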 This excerpt belongs to a sample that is enriched for actives. Potency and affinity values are given separately.
# Molecular target: Aminopeptidase N (Plasmodium falciparum (isolate 3D7)) (UniProt O96935)
# Sequence (O96935 whole entry, looked up): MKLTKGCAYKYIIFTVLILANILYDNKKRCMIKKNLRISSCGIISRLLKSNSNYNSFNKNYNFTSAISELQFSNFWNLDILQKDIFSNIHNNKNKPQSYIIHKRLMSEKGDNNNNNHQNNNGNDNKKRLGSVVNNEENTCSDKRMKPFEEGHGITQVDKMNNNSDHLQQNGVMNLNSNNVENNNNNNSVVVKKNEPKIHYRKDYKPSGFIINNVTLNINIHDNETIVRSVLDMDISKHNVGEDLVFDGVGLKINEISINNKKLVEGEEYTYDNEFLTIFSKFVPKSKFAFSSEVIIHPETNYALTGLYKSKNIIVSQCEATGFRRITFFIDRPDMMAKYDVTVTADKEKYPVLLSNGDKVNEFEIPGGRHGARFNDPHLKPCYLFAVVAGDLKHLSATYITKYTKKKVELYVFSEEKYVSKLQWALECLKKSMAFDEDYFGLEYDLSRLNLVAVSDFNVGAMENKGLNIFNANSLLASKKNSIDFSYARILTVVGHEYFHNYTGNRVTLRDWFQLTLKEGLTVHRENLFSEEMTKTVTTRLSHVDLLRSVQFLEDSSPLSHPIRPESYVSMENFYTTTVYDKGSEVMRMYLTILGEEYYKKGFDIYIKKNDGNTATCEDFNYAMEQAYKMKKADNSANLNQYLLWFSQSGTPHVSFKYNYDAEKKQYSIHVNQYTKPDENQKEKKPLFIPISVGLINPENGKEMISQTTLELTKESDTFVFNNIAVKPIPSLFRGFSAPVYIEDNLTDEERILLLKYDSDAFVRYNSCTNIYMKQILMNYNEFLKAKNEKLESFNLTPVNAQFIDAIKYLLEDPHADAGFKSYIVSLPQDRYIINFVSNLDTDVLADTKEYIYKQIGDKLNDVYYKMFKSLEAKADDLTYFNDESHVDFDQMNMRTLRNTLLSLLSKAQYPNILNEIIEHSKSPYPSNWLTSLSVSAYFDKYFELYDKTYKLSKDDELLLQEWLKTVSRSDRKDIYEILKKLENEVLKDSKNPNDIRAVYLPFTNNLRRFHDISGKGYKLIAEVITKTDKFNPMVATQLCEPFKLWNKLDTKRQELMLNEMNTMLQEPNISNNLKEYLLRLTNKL
# Experiment: P. falciparum M1AAP inhibitors, biochemical, fluorogenic H-Leu-NHMec substrate, 1536-well (AID 1445);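 also: plate controls were DMSO full reaction for no effect and no enzyme background for full effect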
# Conditions: recombinant M1AAP, H-Leu-NHMec fluorogenic kinetic assay; at 30 µM, active compounds read high unless noted
row,SMILES,inhibition
1,COc1cccc(C2c3c(oc4ccccc4c3=O)C(=O)N2CCCN2CCOCC2)c1 (configuration not stated),7.18% (inactive)
2,O=C(Nc1ccc2c(c1)OCO2)C1CCN(S(=O)(=O)c2cccs2)CC1,3.56% (inactive)
3,CCc1cc(=O)oc2c(CN3CCCC3)c(O)c(Cl)cc12,18.3% (inactive)
4,Brc1ccc(C2Nc3cccc4cccc(c34)N2)s1,1.05% (inactive)
5,CCCC1=NN2C(=N)/C(=C\c3ccc(SCc4ccco4)o3)C(=O)N=C2S1,20.4% (inactive)
6,COc1ccc(C(=O)/C=C/Nc2cccc(O)c2)cc1,-6.48% (inactive)
7,CC(=O)NS(=O)(=O)c1ccc(NC(=O)c2ccc3c(c2)C(=O)N(CCC(C)C)C3=O)cc1,9.98% (inactive)
8,CCOC(=O)c1cc(-c2cccc([N+](=O)[O-])c2)on1,7.98% (inactive)
9,CC(/C=N/NC(=O)Cn1cnc2c1c(=O)n(C)c(=O)n2C)=C\c1ccco1,5.25% (inactive)
10,O=C(Cc1cccs1)NCc1ccccc1,3.77% (inactive)
11,Cc1ccccc1NC(=O)CN1C(=O)C2C3CC(C(Br)C3Br)C2C1=O (configuration not stated),5.98% (inactive)
12,Cc1ccc2c(c1)sc1ncc(NC(=O)c3ccc(F)cc3)c(=O)n12,-0.5% (inactive)
13,Cc1cc(OCc2nn[nH]n2)c2c(C)c(CC(=O)O)c(=O)oc2c1,0.25% (inactive)
14,O=C1c2ccccc2C(=O)N1Cc1ccco1,3.2% (inactive)
15,O=c1cc(C23CC4CC(CC(C4)C2)C3)[nH][nH]1,-6.62% (inactive)
16,COc1ccc(-c2cc(-c3nnc(-c4ccncc4)o3)c3ccccc3n2)cc1,7.37% (inactive)
17,CN(C)S(=O)(=O)c1ccc(C(=O)N2CCN=C2SCc2cccnc2)cc1,-3.94% (inactive)
18,Cn1c(SCc2ccccc2)nc2ccsc2c1=O,2.71% (inactive)
19,COc1ccc(NC(=O)c2cnc(C)cn2)c2ncccc12,1.63% (inactive)
20,Cc1nn2c(N3CCOCC3)c3c(nc2c1-c1ccccc1)CCCC3,4.17% (inactive)
21,C/C(=N\O)c1cc(Cl)cc(Cl)c1O,10.5% (inactive)
22,O=C(Cn1cc(C(F)(F)F)ccc1=O)N/N=C/c1ccccc1O,1.53% (inactive)
23,CCCCCCCc1ccc(C2NC(=S)NC3=C2C(=O)c2ccccc23)cc1 (configuration not stated),3.12% (inactive)
24,CCOC(=O)c1ccccc1NC(=O)Cn1c(-c2nonc2N)nc2ccccc21,-0.93% (inactive)
25,O=C(NCc1ccc2c(c1)OCO2)C1CCCN1C(=O)Nc1ccccc1 (configuration not stated),11.3% (inactive)

row,SMILES,inhibition
1,CCc1nn(CCCC(=O)N2CCc3ccccc3C2)c(=O)c2cc3occc3n12,23.8% (active)
2,CC(C)(C)NC(=O)NC(=O)COC(=O)CCCc1c[nH]c2ccccc12,3.27% (inactive)
3,O=C(NCc1ccccc1)C1CCCN(S(=O)(=O)c2cccc3nonc23)C1 (configuration not stated),34.1% (inactive)
4,COc1ccccc1NC(=O)CN1CCN(C(=O)c2ccco2)CC1,1.53% (inactive)
5,CN(C)c1oc(-c2ccccc2)nc1C#N,11% (inactive)
6,CCC(C)NC(=O)CSc1nc(-c2cccs2)cc(C(F)(F)F)n1 (configuration not stated),18.3% (inactive)
7,CC1=C(C(=O)c2ccccc2)C(c2ccc(OC(F)F)cc2)NC(=S)N1 (configuration not stated),3.11% (inactive)
8,COc1cccc(/C=C(\CC(=O)O)c2nc3ccccc3s2)c1,11.8% (inactive)
9,CC(=O)c1cc(-c2ccccc2)n(CC(=O)NC(C)(C)C)c1C,5.46% (inactive)
10,Cc1ccc(-c2cn3cccnc3n2)cc1NC(=O)c1c(-c2ccccc2Cl)noc1C,9.6% (inactive)
11,Cc1cc(N2CCN(c3ccccn3)CC2)n2c(nc3ccccc32)c1C#N,-0.82% (inactive)
12,O=C(CCC(=O)Nc1ccc(Br)cc1)N/N=C/c1cc([N+](=O)[O-])ccc1O,13.8% (inactive)
13,COc1ccc(Cl)cc1NC(=O)CNc1ccccc1CN(C)C1CCCCC1,10.4% (inactive)
14,CCOC(=O)c1c(N2C(=O)Nc3ccccc3N2O)sc2c1CCCC2,4.01% (inactive)
15,CC(C)C(C)NC(=O)CSc1nc2scc(-c3ccco3)c2c(=O)n1-c1ccccc1 (configuration not stated),4.78% (inactive)
16,c1ccc(CCCCNCC2COc3ccccc3O2)cc1 (configuration not stated),0.11% (inactive)
17,C/C(CC(=O)Nc1ccccc1C)=N\NC(=O)Cc1csc(N)n1,5.41% (inactive)
18,Cc1[nH]c(=O)c(C#N)c2c1CSC(C)(C)C2,9.75% (inactive)
19,CCCCCCC(=O)N(O)C1CC(=O)N(c2ccc(C)cc2)C1=O (configuration not stated),35.5% (inactive)
20,CCOc1c(OC(C)=O)ccc(/C=C2\N=C(SCC)SC2=O)c1[N+](=O)[O-],9.88% (inactive)
21,CCC(C)(C)n1nnnc1C(c1ccc2ncccc2c1)N1CCN(c2ccc(O)cc2)CC1 (configuration not stated),4.2% (inactive)
22,Nc1ccc(-c2nc3cc(N)ccc3s2)cc1,13% (inactive)
23,O=C(CCCN1C(=O)/C(=C/c2ccco2)SC1=S)Nc1cccc(C(=O)O)c1,6.76% (inactive)
24,C=CCn1c(C(CC)CC(C)(C)O)n[nH]c1=S (configuration not stated),-5.97% (inactive)
25,CC1(C)CC(=O)C(/C=N/n2cnc3ccccc3c2=O)=C(O)C1,11.3% (inactive)

row,SMILES,inhibition
1,Clc1cnc(N/N=C/c2cccs2)c(Cl)c1,4.04% (inactive)
2,Cc1ccnc(NS(=O)(=O)c2ccc(NC(=O)c3cncc(Br)c3)cc2)n1,-0.33% (inactive)
3,O=C(c1ccco1)N1N=C(c2ccc(Br)cc2)CC1(O)C(F)(F)F (configuration not stated),-1.14% (inactive)
4,O=C(CSc1nnc(-c2cccs2)o1)OCc1ccccc1,5.09% (inactive)
5,CCn1c(CSc2nc3ccccc3s2)nnc1SCC(=O)c1ccc(O)cc1O,6.78% (inactive)
6,COc1ccc(OC)c(S(=O)(=O)N2CCC(C(=O)NCCc3ccccc3)CC2)c1,-0.81% (inactive)
7,COC(=O)c1ccc(OS(=O)(=O)N(C)C)cc1,-0.39% (inactive)
8,CC(C)NC(=O)CSc1nnc(-c2ccc(F)cc2)c2ccccc12,0.8% (inactive)
9,Cc1cc(Cl)c2ccc(Cl)cc2n1,0.44% (inactive)
10,Cc1cc(NC(=O)Nc2cccs2)no1,6.28% (inactive)
11,COCc1c(Br)c(C)nc(OCC(=O)N/N=C/c2cc(C)n(-c3ccc([N+](=O)[O-])cc3)c2C)c1C#N,12% (inactive)
12,COC(=O)c1cc2c(ccn2-c2ccc(F)cc2)n1CC(=O)OC(C)C,1.89% (inactive)
13,Cc1cc2c(=O)oc(-c3ccccc3Br)nc2s1,-4.08% (inactive)
14,O=C(NCc1cccnc1)C(=O)NCC(c1ccco1)N1CCOCC1 (configuration not stated),11.1% (inactive)
15,O=c1nc2n(c3ccc(Br)cc13)CCS2,1.45% (inactive)
16,CCOC(=O)N1CCN(c2c(N3CCN(c4cccc(C(F)(F)F)c4)CC3)c(=O)c2=O)CC1,4.51% (inactive)
17,CCOC(=O)C(=O)c1c(-c2ccc(C)cc2)nc2ccccn12,10.6% (inactive)
18,Cc1cnc(NC(=O)CSc2nnc(-c3ccncc3)n2C2CCCCC2)s1,4.18% (inactive)
19,O=C(Nc1cccc(F)c1)c1cc(S(=O)(=O)N2CCOCC2)cs1,9% (inactive)
20,Cc1occc1C(=O)NNC(=O)c1ccccc1Br,-1.69% (inactive)
21,COC(=O)c1ccccc1NC(=O)Cn1c(-c2nonc2N)nc2ccccc21,0.73% (inactive)
22,COc1ccc(NC(=O)Nc2cccnc2)c(OC)c1,2.93% (inactive)
23,Cc1c(CCC(=O)O)c(=O)oc2cc3oc4c(c3cc12)CCCC4,8.26% (inactive)
24,CCSc1ncc(Cl)c(C(=O)Nc2ccccc2)n1,2.17% (inactive)
25,CC(=O)N1CCN(c2ccc(NC(=O)c3ccc(Br)o3)cc2Cl)CC1,4.42% (inactive)

row,SMILES,inhibition
1,O=C(O)CC(c1ccc(Cl)cc1)n1cccc1 (configuration not stated),8.45% (inactive)
2,COc1ccc(N)cc1C#N,2.91% (inactive)
3,CCN(CC)C(=O)c1ccc(-c2cccs2)s1,2.09% (inactive)
4,O=C(O)c1ccc(COc2ccccc2/C=C2\NC(=O)N(Cc3ccccc3)C2=O)cc1,-0.49% (inactive)
5,C=CCn1c(COc2ccc(Cl)cc2)nnc1SCC(=O)N/N=C/c1ccccc1,0.22% (inactive)
6,CCCc1nnc(NC(=O)CCC(=O)N2CCN(S(=O)(=O)c3ccc(C)cc3)CC2)s1,3.35% (inactive)
7,C=CCn1c(O)c(N=NC(=O)OCC)c2ccccc21,12.7% (inactive)
8,COc1ccc(/C=C2\SC(=O)N(CCC(=O)Nc3ccccc3)C2=O)cc1OC,7.25% (inactive)
9,Cc1cc(C)nc(NC(=O)/C=C/c2ccc3c(c2)OCO3)c1,4.5% (inactive)
10,COC(=O)c1ccccc1NC(=O)CSc1nc2cccnc2n1C,-3.92% (inactive)
11,Cc1nc2ccc(Cl)cc2c(-c2ccccc2Cl)c1CC(=O)O,-0.5% (inactive)
12,C=CCNC(=S)N1CCC(C(=O)c2ccc(OC)cc2)CC1,8.35% (inactive)
13,O=C(NCc1cccs1)C1CCN(S(=O)(=O)c2cccc3cccnc23)CC1,45.9% (active)
14,CC(C)(C)N1C(=O)c2ccccc2NC(=O)N1Cc1ccc(Br)cc1,2.07% (inactive)
15,CN(C)CCNC(=O)NC1CCCCC1,4.13% (inactive)
16,CCOCCCNc1nc2c(C)cccn2c(=O)c1/C=C1\SC(=S)N(C(C)CC)C1=O (configuration not stated),3.39% (inactive)
17,CCOC(=O)COc1ccc(Br)cc1C1NC(=O)NC(C)=C1C(=O)NCc1ccccc1 (configuration not stated),-5.37% (inactive)
18,CCOc1cc(/C=C2\C(=O)N(c3nc(-c4ccc(Br)cc4)cs3)N=C2c2ccccc2)ccc1O,15.7% (inactive)
19,CN(C)c1ccc(NC(=O)c2sc(SCC(=O)Nc3ccc(Br)cc3)nc2N)cc1,4.44% (inactive)
20,CNC(=O)c1ccc(-c2ccccc2)s1,1.69% (inactive)
21,NC1=NC(=O)/C(=C\c2ccco2)S1,9.69% (inactive)
22,COc1ccc(CCNC(=O)C(C)Sc2ccccc2)cc1OC (configuration not stated),-0.82% (inactive)

# From PubChem BioAssay AID1445 (SRMLSC, 2008)
